PubChem BioAssay AID1159580 (chemical genetic matrix, 2015)
In all, about 5,500 compounds went through this assay and about 2,000 (36%) were called active. Not shown: some 18% with an inconclusive outcome. No stated cut-off is given here; in the data, active means normalized growth mostly below about 0.91 (no sharp cut-off); inconclusive means no clear call, values can overlap the other calls; inactive means mostly above about 0.92. The list shows a part of the results.

Test: chemical genetic growth profiling, strain panel (AID 1159580);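 further: tested at 20 µM; growth read once vehicle control cultures reached saturation at 30 °C; 1 = growth at the plate median or of vehicle wells; lower values mean less growth of the strain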
Details: S. cerevisiae deletion strains, growth OD

Measured: normalized growth

COc1ccc(-c2coc3cc(O)ccc3c2=O)c(OC)c1
inactive: locus YAL013W, strain DEP1, hits give low values 1.01 | locus YAL021C, strain ccr4, hits give low values 0.995 | locus YAL026C, strain drs2, hits give low values 1.01 | locus YAL030W, strain snc1, hits give low values 1 | locus YBL061C, strain skt5, hits give low values 0.996 | locus YBR009C, strain hhf1, hits give low values 1.01 | locus YBR021W, strain FUR4, hits give low values 0.887 | locus YBR023C, strain chs3, hits give low values 1.01 | locus YBR171W, strain sec66, hits give low values 1.01 | locus YBR229C, strain ROT2, hits give low values 1 | locus YBR231C, strain swc5, hits give low values 0.982 | locus YBR279W, strain paf1, hits give low values 1.01 | locus YCL011C, strain gbp2, hits give low values 1.03 | locus YCL016C, strain dcc1, hits give low values 1.01 | locus YCL029C, strain bik1, hits give low values 1.01 | locus YCL069W, strain vba3, hits give low values 1.01 | locus YCR088W, strain abp1, hits give low values 1 | locus YDL005C, strain med2, hits give low values 1 | locus YDL035C, strain GPR1, hits give low values 1 | locus YDL040C, strain nat1, hits give low values 1 | locus YDL074C, strain BRE1, hits give low values 1.02 | locus YDL101C, strain DUN1, hits give low values 1 | locus YDL185W, strain tfp1, hits give low values 0.994 | locus YDL192W, strain arf1, hits give low values 0.99 | locus YDR001C, strain nth1, hits give low values 1 | locus YDR069C, strain doa4, hits give low values 0.982 | locus YDR101C, strain arx1, hits give low values 0.982 | locus YDR137W, strain rgp1, hits give low values 0.995 | locus YDR159W, strain sac3, hits give low values 0.976 | locus YDR162C, strain NBP2, hits give low values 0.937 | locus YDR195W, strain ref2 0.974 | locus YDR297W, strain sur2, hits give low values 0.995 | locus YDR318W, strain mcm21, hits give low values 1 | locus YDR334W, strain swr1, hits give low values 0.994 | locus YDR335W, strain msn5, hits give low values 1.02 | locus YDR388W, hits give low values 1 | locus YDR392W, strain spt3, hits give low values 0.951 | locus YDR502C, strain sam2, hits give low values 1 | locus YEL003W, strain gim4, hits give low values 0.985 | locus YEL037C, strain rad23, hits give low values 1.01 | locus YEL061C, strain CIN8 (second series), hits give low values 1 | locus YEL061C, strain CIN8, hits give low values 1 | locus YER015W, strain faa2, hits give low values 1.02 | locus YER016W, strain bim1, hits give low values 0.999 | locus YER110C, hits give low values 1.03 | locus YER111C, strain swi4, hits give low values 0.999 | locus YER155C, strain BEM2 (second series), hits give low values 0.977 | locus YER155C, strain BEM2, hits give low values 1.01 | locus YER167W, strain BCK2, hits give low values 1.01 | locus YFR010W, strain ubp6, hits give low values 0.984 | locus YGL078C, strain dbp3, hits give low values 0.988 | locus YGL086W, strain mad1, hits give low values 0.991 | locus YGL167C, strain pmr1, hits give low values 1.01 | locus YGL173C, strain kem1, hits give low values 0.997 | locus YGL227W, strain vid30, hits give low values 0.992 | locus YGL240W, strain doc1, hits give low values 0.972 | locus YGL248W, strain PDE1, hits give low values 1 | locus YGL253W, strain hxk2, hits give low values 0.981 | locus YGR135W, strain pre9, hits give low values 0.993 | locus YGR229C, strain SMI1, hits give low values 0.97 | locus YGR252W, strain gcn5, hits give low values 1.01 | locus YHR013C, strain ard1, hits give low values 1.01 | locus YHR027C, strain rpn1, hits give low values 1 | locus YHR030C, strain SLT2, hits give low values 1.01 | locus YHR079C, strain IRE1 (second series), hits give low values 1.01 | locus YHR094C, strain hxt1, hits give low values 0.995 | locus YHR129C, strain ARP1, hits give low values 1.02 | locus YHR142W, strain chs7, hits give low values 0.999 | locus YHR200W, strain rpn10, hits give low values 1 | locus YIL066C, strain RNR3, hits give low values 0.994 | locus YIL073C, strain SPO22, hits give low values 1.02 | locus YIL125W, strain kgd1, hits give low values 0.996 | locus YIR030C, strain dcg1, hits give low values 0.999 | locus YJL092W, strain hpr5, hits give low values 1 | locus YJL095W, strain BCK1 (second series), hits give low values 1 | locus YJL095W, strain BCK1, hits give low values 0.976 | locus YJL115W, strain asf1, hits give low values 1.01 | locus YJL129C, strain trk1, hits give low values 1.03 | locus YJL134W, strain LCB3, hits give low values 1.01 | locus YJL154C, strain vps35, hits give low values 1 | locus YJL164C, strain tpk1, hits give low values 1.01 | locus YJL166W, strain qcr8, hits give low values 0.995 | locus YJL168C, strain set2, hits give low values 1.02 | locus YJL187C, strain SWE1 (second series), hits give low values 0.998 | locus YJL187C, strain SWE1, hits give low values 1.02 | locus YJR043C, strain POL32, hits give low values 0.999 | locus YJR075W, strain HOC1, hits give low values 0.994 | locus YKL009W, strain mrt4, hits give low values 1.04 | locus YKL068W, hits give low values 1.01 | locus YKL085W, strain MDH1 (second series), hits give low values 0.996 | locus YKL085W, strain MDH1, hits give low values 0.996 | locus YKL160W, strain elf1, hits give low values 1.02 | locus YKL190W, strain CNB1, hits give low values 1 | locus YKR001C, strain vps1, hits give low values 0.973 | locus YKR026C, strain gcn3, hits give low values 1 | locus YKR091W, strain srl3, hits give low values 1.01 | locus YLL001W, strain dnm1, hits give low values 0.963 | locus YLL026W, hits give low values 1 | locus YLL041C, strain sdh2, hits give low values 1.01 | locus YLR027C, strain aat2, hits give low values 1.01 | locus YLR039C, strain RIC1, hits give low values 0.976 | locus YLR058C, strain SHM2, hits give low values 1.01 | locus YLR102C, strain apc9, hits give low values 1 | locus YLR221C, strain rsa3, hits give low values 1 | locus YLR258W, strain gsy2, hits give low values 1.01 | locus YLR262C, strain YPT6 (second series), hits give low values 0.995 | locus YLR262C, strain YPT6, hits give low values 0.989 | locus YLR268W, strain sec22, hits give low values 0.991 | locus YLR320W, strain mms22, hits give low values 1 | locus YLR330W, strain CHS5, hits give low values 1.02 | locus YLR342W, strain FKS1 (second series), hits give low values 1.03 | locus YLR342W, strain FKS1, hits give low values 1.02 | locus YLR357W, strain rsc2, hits give low values 0.98 | locus YLR370C, strain arc18, hits give low values 1 | locus YLR371W, strain rom2, hits give low values 0.998 | locus YLR384C, strain iki3, hits give low values 0.998 | locus YLR418C, strain cdc73, hits give low values 0.971 | locus YML016C, strain PPZ1, hits give low values 1 | locus YML032C, strain rad52, hits give low values 1.01 | locus YML120C, strain ndi1, hits give low values 1.02 | locus YML124C, strain tub3, hits give low values 1 | locus YMR058W, strain fet3, hits give low values 1 | locus YMR078C, strain ctf18, hits give low values 1.01 | locus YMR125W, strain sto1, hits give low values 1.01 | locus YMR129W, hits give low values 1.01 | locus YMR205C, strain PFK2, hits give low values 1.01 | locus YMR223W, strain ubp8, hits give low values 1.01 | locus YMR231W, strain pep5, hits give low values 1.01 | locus YMR307W, strain GAS1, hits give low values 0.901 | locus YNL067W, strain RPL9B, hits give low values 0.984 | locus YNL071W, strain lat1, hits give low values 1.01 | locus YNL128W, strain TEP1, hits give low values 1 | locus YNL209W, strain ssb2, hits give low values 1.01 | locus YNL233W, strain BNI4, hits give low values 0.993 | locus YNL248C, strain rpa49, hits give low values 1 | locus YNL250W, strain rad50, hits give low values 1.01 | locus YNL271C, strain bni1, hits give low values 0.992 | locus YNL298W, strain CLA4, hits give low values 1.01 | locus YNL307C, strain MCK1, hits give low values 1.01 | locus YNL322C, strain KRE1 (second series), hits give low values 1.01 | locus YNR049C, strain mso1, hits give low values 1.01 | locus YNR052C, strain pop2, hits give low values 1.01 | locus YOL012C, strain htz1 0.93 | locus YOL147C, strain pex11, hits give low values 0.998 | locus YOR001W, strain rrp6, hits give low values 0.998 | locus YOR061W, strain CKA2, hits give low values 1 | locus YOR069W, strain VPS5, hits give low values 1.01 | locus YOR070C, strain gyp1, hits give low values 1.01 | locus YOR080W, strain dia2, hits give low values 1 | locus YOR083W, strain WHI5, hits give low values 1.02 | locus YOR106W, strain vam3, hits give low values 1.03 | locus YOR136W, strain idh2, hits give low values 0.997 | locus YOR144C, strain elg1, hits give low values 0.988 | locus YOR184W, strain ser1, hits give low values 0.952 | locus YOR265W, strain rbl2, hits give low values 1.01 | locus YOR270C, strain vph1, hits give low values 0.959 | locus YOR290C, strain snf2, hits give low values 1.02 | locus YOR316C, strain cot1, hits give low values 1.01 | locus YPL051W, strain arl3, hits give low values 1.01 | locus YPL055C, strain LGE1, hits give low values 0.971 | locus YPL078C, strain atp4, hits give low values 1.03 | locus YPL106C, strain sse1, hits give low values 1.01 | locus YPL240C, strain hsp82, hits give low values 1.01 | locus YPL241C, strain CIN2, hits give low values 0.992 | locus YPR119W, strain clb2, hits give low values 1.01 | locus YPR141C, strain kar3, hits give low values 1 | locus YPR163C, strain tif3, hits give low values 0.999 | locus YPR167C, strain met16, hits give low values 1.01 | strain wtn01, hits give low values 1.01
